The panel holds about 83,000 compounds, 20% with a hit somewhere; the sample as a whole holds those more often.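 Percent growth is the endpoint: 0 to 100 indicates growth inhibition (40 means 60% inhibition), 0 means no net growth, and negative values indicate cell death.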 Values without a mark were called inactive. Active and inactive are the calls of the source. How the source made its calls: active means growth percent below 10; inactive means the rest.
Tests used:
Experiment in all cases: NCI-60 one-dose screen, 48 h (100 = growth as untreated, 0 = no growth, -100 = all killed)
Conditions in all cases: 10 µM unless noted
SK-MEL-2 melanoma = test system: SK-MEL-2 melanoma
EKVX NSCLC = test system: EKVX NSCLC
SN12C renal = test system: SN12C renal
UO-31 renal = test system: UO-31 renal
TK-10 renal = test system: TK-10 renal
ACHN renal = test system: ACHN renal
CAKI-1 renal = test system: CAKI-1 renal
A498 renal = test system: A498 renal
MOLT-4 leukemia = test system: MOLT-4 leukemia
CCRF-CEM leukemia = test system: CCRF-CEM leukemia

Row | Structure (SMILES) | growth (SK-MEL-2 melanoma) | growth (EKVX NSCLC) | growth (SN12C renal) | growth (UO-31 renal) | growth (TK-10 renal) | growth (ACHN renal) | growth (CAKI-1 renal) | growth (A498 renal) | growth (MOLT-4 leukemia) | growth (CCRF-CEM leukemia)
1 | CCN1C(=O)N(CC)C2Nn3c(s/c(=C\c4cccc(F)c4)c3=O)=NC21 (centres undefined) | 85.3% | 79% | 79.6% | 65.1% | 109% | 66.7% | 48.9% | 46.1% | 94.9% | 
2 | COc1ccc(OC)c(/C=C2\Oc3cc(OCCN4CCCC4)ccc3C2=O)c1 | 106% | 95.2% | 92.8% | 74.1% | 110% | 92.7% | 79.7% | 78.2% | 87.5% | 
3 | COC1=CC(c2ccc[nH]2)=N/C1=C\c1[nH]c(C)c(C(=O)CCC(=O)Oc2ccc3c(c2)CCC2C3CC[C@]3(C)[C@@H](O)CC[C@@H]23)c1C (some centres undefined) | 1.42% (active) |  | 17.3% | -61.9% (active) | 34.4% | -55.3% (active) | -39.3% (active) | -12.7% (active) | -9.7% (active) | 0.176% (active)
4 | Clc1ccc(/C=C/c2nc(N3CCOCC3)c3nc(Cl)c(Cl)cc3n2)cc1 | 110% |  | 94.1% | 76.7% | 107% | 51.5% | 109% | 106% | 88% | 106%
5 | Cc1oc2nc[nH]c(=O)c2c1C(=O)/C=C/c1ccc(Cl)cc1Cl | 91.3% | 117% | 67% | 67.6% | 123% | 66.4% | 46.1% | 94.3% | 86.8% | 
6 | O=C(Nc1ccccc1)OCC1OCOC(COC(=O)Nc2ccccc2)C1OC(=O)Nc1ccccc1 (centres undefined) | 109% |  | 77.3% | 85.6% | 83.3% | 48.4% | 91.7% | 69% | 73.8% | 29.5%
7 | CC(=O)C1CCC(C)=CC1=O (centres undefined) | 94.3% |  | 99% | 80.3% | 97.7% | 98.4% | 96.5% | 87.6% | 88.3% | 100%
8 | CCCCCCCCCCCCCCCCCCOc1cccc(CCOP(=O)(O)OCC[N+](C)(C)C)c1 | 90.4% | 97% | 91.1% | 91.5% | 36.5% | 95.8% | 55.3% | 99.2% | 104% | 
9 | COc1ccc(NC(=O)/N=c2\oc3c(OC)cccc3cc2-c2cc3ccccc3[nH]2)cc1 | 75.9% | 72.3% | 78.1% | 90.4% | 42% | 34.9% | 49% | 75% | 112% | 
10 | COc1ccc(-c2nc(-c3ccccc3)c(-c3ccccc3)n2C2CC2)cc1OC1CCCCC1 | 87.3% |  | 73.3% | 62.9% | 92.3% | 53.8% | 58.4% | 63.7% | 32.7% | 30.5%
11 | COC1=CC(c2ccc[nH]2)=N/C1=C\c1[nH]c(C)c(C(=O)CCCCC(=O)NCc2ccccc2)c1C | 97.1% |  | 44.9% | 13.9% | 45.8% | 50.2% | -9.17% (active) | 89.1% | 70.1% | 39.2%

Source: PubChem BioAssay (NCI)
